Hit rate of the full screen: of about 2,500 compounds, about 480 (19%) were called active.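 How the source made its calls: active means mean inhibition above about 25% (limit read from the data); inactive means the rest.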 Many of the other results were omitted from the sample, so actives are more common in it than they were.

The experiment is described as follows: Wnt3a reporter signal inhibition, confirmation, counter-screen for Gli-SUFU antagonist project, Wnt-LIGHT cells, luminescence, single concentration (AID 651995). The following applies: Wnt3a-driven luciferase reporter, at 6.25 µM, hits give high values. (In general: The purpose of a counterscreen is to sort out artefacts and off-target activity.)
A word on the inhibition: it is the relative decrease from the control value, in per cent. Regarding `CCOc1cccc(=NC2CCCCC2)c2c(C)[nH]c(C)c12`, the inhibition was 26.5% (active).

For the origin of these results see PubChem BioAssay AID651995 (Sanford-Burnham Center for Chemical Genomics, 2013).
